The target in assay [1] is T1, Inhibitor of nuclear factor kappa-B kinase subunit epsilon (Homo sapiens) (UniProt Q14164).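 Also: reported values are averaged percent inhibition figures against human IKKε.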
T1 sequence (whole entry): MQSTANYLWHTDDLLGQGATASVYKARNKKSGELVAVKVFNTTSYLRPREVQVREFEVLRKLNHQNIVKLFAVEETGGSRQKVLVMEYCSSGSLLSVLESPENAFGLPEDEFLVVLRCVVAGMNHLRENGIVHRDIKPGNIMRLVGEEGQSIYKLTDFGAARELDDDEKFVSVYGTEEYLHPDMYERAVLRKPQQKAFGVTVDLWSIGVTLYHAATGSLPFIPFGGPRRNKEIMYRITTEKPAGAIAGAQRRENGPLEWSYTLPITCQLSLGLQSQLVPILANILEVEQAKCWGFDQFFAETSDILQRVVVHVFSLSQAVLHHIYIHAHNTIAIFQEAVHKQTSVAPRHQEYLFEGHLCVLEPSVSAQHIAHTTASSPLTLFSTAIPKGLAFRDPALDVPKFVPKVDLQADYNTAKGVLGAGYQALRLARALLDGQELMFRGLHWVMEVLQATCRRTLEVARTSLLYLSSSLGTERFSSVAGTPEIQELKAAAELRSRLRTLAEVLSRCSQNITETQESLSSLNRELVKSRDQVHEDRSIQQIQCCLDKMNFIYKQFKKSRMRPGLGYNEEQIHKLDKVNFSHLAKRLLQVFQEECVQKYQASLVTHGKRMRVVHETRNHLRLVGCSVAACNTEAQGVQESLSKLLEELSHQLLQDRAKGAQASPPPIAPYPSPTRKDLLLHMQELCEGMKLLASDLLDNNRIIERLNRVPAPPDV
To be noted: at 1 µM.

Assay [2] concerns the target T2, Serine/threonine-protein kinase Nek1 (Homo sapiens) (UniProt Q96PY6).
T2 sequence (whole entry): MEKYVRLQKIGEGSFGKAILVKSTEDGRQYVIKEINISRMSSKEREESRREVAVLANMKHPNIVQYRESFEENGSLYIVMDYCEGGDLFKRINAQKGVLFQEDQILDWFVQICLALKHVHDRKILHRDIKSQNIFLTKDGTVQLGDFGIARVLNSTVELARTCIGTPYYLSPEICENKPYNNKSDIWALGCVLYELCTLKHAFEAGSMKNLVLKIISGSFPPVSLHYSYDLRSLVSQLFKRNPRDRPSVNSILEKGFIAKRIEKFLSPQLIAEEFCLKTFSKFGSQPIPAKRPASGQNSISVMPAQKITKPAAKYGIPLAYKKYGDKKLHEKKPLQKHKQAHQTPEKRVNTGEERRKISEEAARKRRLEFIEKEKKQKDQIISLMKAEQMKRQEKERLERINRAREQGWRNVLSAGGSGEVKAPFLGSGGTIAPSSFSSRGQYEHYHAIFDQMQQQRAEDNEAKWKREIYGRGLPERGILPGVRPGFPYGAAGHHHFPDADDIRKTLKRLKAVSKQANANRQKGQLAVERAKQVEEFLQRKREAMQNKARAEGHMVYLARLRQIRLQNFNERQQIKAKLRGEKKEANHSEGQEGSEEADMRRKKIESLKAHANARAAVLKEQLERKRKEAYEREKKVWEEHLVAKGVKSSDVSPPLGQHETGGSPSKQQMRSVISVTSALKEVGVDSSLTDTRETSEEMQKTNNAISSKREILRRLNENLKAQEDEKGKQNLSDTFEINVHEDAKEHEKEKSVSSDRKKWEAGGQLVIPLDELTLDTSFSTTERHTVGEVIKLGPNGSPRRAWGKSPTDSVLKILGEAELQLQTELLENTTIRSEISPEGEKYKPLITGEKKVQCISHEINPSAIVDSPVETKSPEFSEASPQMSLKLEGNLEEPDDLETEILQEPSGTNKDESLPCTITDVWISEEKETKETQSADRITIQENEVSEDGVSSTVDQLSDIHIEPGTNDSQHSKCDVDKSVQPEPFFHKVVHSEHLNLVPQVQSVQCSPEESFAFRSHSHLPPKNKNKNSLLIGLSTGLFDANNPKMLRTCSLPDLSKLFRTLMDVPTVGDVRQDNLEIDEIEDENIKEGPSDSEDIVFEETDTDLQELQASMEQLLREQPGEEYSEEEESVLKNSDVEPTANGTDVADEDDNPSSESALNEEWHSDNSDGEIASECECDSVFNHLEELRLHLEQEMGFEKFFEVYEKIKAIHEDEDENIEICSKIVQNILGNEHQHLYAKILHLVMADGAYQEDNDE
To be noted: at 0.1 µM.

Assay [3] concerns the target T2, Serine/threonine-protein kinase Nek1 (Homo sapiens). To be noted: at 1 µM.
The target in assay [4] is T3, Serine/threonine-protein kinase Nek2 (Homo sapiens) (UniProt P51955).
T3 sequence (whole entry): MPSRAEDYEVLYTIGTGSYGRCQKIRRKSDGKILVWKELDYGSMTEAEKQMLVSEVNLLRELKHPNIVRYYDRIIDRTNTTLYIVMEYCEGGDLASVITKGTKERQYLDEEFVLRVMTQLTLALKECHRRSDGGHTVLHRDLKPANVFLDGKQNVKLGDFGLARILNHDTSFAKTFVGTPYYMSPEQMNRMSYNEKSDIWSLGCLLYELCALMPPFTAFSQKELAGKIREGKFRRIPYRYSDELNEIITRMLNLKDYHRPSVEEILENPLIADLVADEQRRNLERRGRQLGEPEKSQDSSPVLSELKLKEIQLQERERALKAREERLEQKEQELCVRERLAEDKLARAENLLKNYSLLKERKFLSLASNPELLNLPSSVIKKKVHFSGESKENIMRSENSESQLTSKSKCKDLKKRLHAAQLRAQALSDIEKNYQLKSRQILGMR
To be noted: at 0.1 µM.

The target of assay [5] is T3, Serine/threonine-protein kinase Nek2 (Homo sapiens). To be noted: at 1 µM.
Assay [6] has as its target Serine/threonine-protein kinase Nek6 (Homo sapiens) (UniProt Q9HC98). To be noted: at 0.1 µM.
The target is the same in assay [7]. To be noted: at 1 µM.
Assay [8] addresses Serine/threonine-protein kinase Nek7 (Homo sapiens) (UniProt Q8TDX7). To be noted: at 0.1 µM.
Assay [9] shares this target. To be noted: at 1 µM.
Assay [10] concerns the target T4, Serine/threonine-protein kinase Nek9 (Homo sapiens) (UniProt Q8TD19).
T4 sequence (whole entry): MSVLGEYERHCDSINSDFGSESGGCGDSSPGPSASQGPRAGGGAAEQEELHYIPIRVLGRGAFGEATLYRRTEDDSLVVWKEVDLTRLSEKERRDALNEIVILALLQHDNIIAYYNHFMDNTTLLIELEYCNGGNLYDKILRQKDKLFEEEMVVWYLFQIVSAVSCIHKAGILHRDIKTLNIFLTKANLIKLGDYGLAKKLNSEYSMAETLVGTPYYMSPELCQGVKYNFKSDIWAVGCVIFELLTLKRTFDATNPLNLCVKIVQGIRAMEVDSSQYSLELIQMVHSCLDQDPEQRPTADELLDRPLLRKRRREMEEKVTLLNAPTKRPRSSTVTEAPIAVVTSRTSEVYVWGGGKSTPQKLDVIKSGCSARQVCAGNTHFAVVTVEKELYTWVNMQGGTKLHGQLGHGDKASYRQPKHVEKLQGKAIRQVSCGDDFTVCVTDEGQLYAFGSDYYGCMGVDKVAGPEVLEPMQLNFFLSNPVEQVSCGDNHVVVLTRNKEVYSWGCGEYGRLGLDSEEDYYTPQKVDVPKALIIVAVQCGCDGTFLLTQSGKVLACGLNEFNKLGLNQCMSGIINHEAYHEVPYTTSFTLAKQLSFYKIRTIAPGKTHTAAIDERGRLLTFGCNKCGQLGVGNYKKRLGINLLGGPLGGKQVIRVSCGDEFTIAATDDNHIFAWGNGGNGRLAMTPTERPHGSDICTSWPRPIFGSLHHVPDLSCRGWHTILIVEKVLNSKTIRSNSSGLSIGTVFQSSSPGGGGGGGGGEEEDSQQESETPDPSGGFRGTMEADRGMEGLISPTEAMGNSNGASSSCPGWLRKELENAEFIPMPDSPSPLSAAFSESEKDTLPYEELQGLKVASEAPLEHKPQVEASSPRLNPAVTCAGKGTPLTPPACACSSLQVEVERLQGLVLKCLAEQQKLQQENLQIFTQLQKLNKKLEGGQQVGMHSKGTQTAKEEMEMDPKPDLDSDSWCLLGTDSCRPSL
To be noted: at 0.1 µM.

In assay [11] the target is T4, Serine/threonine-protein kinase Nek9 (Homo sapiens). To be noted: at 1 µM.
Assay [12] deals with Serine/threonine-protein kinase PLK1 (Homo sapiens) (UniProt P53350). To be noted: at 0.1 µM.
Assay [13] has the same target. To be noted: at 1 µM.
In assay [14] the target is T5, Dual specificity protein kinase TTK (Homo sapiens) (UniProt P33981).
T5 sequence (whole entry): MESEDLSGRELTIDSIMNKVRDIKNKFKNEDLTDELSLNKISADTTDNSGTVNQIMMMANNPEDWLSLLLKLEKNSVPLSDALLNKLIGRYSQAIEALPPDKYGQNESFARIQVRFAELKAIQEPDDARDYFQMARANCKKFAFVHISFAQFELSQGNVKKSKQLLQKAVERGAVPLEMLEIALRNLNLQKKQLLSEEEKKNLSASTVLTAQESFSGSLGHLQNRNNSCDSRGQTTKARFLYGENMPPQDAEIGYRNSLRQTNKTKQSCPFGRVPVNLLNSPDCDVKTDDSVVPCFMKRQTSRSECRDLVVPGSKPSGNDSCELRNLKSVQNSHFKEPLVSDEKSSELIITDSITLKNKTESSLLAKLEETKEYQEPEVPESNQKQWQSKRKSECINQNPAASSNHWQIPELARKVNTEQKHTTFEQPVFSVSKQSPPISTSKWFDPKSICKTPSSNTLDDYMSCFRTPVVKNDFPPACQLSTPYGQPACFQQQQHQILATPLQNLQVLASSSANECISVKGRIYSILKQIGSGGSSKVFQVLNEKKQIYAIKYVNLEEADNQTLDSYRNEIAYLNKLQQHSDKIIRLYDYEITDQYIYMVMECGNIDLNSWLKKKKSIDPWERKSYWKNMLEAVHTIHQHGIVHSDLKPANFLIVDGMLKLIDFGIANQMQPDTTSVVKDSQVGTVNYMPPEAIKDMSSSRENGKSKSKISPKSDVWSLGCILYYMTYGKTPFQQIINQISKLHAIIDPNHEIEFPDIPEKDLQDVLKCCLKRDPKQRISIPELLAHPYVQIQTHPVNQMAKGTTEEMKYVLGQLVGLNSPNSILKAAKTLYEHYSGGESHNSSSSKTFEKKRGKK
To be noted: at 0.1 µM.

The subject of assay [15] is T6, Receptor-type tyrosine-protein kinase FLT3 (Homo sapiens), P36888 [D835Y].
T6 sequence (whole entry): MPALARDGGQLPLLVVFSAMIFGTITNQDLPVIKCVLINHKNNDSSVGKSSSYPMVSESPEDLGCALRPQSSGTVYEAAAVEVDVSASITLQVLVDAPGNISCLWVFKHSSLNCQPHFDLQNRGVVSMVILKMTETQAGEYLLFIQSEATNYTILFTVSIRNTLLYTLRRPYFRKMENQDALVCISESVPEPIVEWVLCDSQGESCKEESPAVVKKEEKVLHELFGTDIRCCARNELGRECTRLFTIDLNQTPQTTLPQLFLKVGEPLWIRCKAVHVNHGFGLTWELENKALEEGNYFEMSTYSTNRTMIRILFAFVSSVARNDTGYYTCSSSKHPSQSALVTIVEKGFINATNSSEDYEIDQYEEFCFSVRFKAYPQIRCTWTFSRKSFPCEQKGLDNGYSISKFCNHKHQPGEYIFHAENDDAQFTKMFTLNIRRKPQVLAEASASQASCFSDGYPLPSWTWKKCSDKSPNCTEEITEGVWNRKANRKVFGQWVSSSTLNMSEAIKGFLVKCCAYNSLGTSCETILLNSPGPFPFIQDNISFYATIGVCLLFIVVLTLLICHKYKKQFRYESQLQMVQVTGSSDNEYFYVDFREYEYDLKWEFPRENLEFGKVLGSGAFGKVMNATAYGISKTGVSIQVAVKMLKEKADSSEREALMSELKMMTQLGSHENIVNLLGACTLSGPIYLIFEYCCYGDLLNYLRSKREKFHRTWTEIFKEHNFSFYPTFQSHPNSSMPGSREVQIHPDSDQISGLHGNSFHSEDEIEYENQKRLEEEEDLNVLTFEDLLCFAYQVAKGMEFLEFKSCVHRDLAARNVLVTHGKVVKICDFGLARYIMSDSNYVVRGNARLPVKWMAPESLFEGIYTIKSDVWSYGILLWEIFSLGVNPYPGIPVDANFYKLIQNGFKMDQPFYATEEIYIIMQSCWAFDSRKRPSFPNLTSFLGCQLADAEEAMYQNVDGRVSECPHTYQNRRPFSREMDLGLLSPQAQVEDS
To be noted: at 1 µM.

For assay [16], the target named is Vascular endothelial growth factor receptor 3 (Homo sapiens) (UniProt P35916). To be noted: at 0.1 µM.
For assay [17] the target is unchanged. To be noted: at 1 µM.
Assay [18] concerns the target Macrophage colony-stimulating factor 1 receptor (Homo sapiens) (UniProt P07333). To be noted: at 0.1 µM.
Assay [19] shares this target. To be noted: at 1 µM.
The target of assay [20] is Tyrosine-protein kinase Fyn (Homo sapiens) (UniProt P06241). To be noted: at 0.1 µM.
Sequence of Tyrosine-protein kinase Fyn (Homo sapiens) (P06241 2-537 limits assumed): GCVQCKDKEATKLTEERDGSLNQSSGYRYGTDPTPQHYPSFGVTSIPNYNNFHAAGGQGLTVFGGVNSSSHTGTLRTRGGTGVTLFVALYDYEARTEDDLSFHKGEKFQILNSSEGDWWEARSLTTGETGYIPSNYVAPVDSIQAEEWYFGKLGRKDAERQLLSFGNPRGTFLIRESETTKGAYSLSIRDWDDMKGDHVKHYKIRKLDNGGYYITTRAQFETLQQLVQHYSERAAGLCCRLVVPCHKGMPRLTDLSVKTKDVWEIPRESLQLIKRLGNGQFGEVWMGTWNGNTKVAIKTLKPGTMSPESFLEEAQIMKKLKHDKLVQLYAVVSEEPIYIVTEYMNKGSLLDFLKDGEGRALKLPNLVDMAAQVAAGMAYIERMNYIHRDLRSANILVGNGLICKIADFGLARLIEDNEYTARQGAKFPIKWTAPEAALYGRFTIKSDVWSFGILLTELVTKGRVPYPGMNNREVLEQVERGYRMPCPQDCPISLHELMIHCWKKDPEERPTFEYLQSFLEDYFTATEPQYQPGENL

Sequence of Serine/threonine-protein kinase Nek6 (Homo sapiens) (Q9HC98 whole entry): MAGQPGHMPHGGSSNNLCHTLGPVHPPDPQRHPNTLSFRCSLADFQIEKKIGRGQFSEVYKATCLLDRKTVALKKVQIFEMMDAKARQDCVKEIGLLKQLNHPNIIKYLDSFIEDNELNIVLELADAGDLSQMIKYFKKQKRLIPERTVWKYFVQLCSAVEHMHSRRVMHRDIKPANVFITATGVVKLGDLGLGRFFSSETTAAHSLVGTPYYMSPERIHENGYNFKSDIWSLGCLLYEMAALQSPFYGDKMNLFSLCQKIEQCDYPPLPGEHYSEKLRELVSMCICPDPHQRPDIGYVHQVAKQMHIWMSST
Sequence of Serine/threonine-protein kinase Nek7 (Homo sapiens) (Q8TDX7 whole entry, looked up): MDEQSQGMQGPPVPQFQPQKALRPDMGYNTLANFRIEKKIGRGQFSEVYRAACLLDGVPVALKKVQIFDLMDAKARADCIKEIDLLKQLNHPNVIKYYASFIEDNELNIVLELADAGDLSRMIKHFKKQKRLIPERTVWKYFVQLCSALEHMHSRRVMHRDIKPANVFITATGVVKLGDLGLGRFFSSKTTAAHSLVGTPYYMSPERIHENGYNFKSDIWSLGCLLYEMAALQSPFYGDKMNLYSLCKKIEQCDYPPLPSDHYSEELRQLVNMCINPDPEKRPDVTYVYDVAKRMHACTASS
Sequence of Vascular endothelial growth factor receptor 3 (Homo sapiens) (P35916 whole entry): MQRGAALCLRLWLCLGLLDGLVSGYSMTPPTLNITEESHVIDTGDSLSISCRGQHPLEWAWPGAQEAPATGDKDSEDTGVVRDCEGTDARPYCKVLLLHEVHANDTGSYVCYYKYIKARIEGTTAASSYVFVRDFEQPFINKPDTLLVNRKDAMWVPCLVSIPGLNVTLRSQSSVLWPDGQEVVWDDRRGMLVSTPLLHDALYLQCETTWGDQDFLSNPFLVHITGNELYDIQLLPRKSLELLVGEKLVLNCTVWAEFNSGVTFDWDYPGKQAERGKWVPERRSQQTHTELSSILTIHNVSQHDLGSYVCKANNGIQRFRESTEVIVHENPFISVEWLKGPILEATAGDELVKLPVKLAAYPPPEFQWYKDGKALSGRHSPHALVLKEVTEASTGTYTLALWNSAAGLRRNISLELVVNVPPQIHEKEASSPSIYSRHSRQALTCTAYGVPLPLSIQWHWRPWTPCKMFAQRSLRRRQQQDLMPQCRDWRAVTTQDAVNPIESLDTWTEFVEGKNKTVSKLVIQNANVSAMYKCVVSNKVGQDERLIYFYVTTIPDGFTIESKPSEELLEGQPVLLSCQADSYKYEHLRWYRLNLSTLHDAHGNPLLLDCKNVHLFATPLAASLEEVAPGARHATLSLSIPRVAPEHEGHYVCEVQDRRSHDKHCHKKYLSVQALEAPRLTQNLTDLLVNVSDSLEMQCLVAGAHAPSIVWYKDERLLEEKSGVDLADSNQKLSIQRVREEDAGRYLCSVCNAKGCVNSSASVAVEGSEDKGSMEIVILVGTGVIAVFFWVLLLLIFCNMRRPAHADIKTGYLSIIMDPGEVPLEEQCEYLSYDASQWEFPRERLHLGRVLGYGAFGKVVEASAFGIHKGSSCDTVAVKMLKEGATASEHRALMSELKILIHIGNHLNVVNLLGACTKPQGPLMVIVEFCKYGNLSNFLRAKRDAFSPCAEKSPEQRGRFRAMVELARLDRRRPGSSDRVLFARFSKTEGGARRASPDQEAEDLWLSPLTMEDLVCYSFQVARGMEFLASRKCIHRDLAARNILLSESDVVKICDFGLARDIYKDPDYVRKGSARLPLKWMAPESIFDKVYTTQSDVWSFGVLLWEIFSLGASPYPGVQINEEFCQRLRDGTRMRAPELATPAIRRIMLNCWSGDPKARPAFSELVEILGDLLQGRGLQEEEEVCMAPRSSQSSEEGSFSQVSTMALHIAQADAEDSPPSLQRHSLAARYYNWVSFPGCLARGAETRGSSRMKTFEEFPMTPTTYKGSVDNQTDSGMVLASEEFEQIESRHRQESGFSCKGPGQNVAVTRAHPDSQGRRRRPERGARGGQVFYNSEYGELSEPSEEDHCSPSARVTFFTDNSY
Sequence of Macrophage colony-stimulating factor 1 receptor (Homo sapiens) (P07333 whole entry): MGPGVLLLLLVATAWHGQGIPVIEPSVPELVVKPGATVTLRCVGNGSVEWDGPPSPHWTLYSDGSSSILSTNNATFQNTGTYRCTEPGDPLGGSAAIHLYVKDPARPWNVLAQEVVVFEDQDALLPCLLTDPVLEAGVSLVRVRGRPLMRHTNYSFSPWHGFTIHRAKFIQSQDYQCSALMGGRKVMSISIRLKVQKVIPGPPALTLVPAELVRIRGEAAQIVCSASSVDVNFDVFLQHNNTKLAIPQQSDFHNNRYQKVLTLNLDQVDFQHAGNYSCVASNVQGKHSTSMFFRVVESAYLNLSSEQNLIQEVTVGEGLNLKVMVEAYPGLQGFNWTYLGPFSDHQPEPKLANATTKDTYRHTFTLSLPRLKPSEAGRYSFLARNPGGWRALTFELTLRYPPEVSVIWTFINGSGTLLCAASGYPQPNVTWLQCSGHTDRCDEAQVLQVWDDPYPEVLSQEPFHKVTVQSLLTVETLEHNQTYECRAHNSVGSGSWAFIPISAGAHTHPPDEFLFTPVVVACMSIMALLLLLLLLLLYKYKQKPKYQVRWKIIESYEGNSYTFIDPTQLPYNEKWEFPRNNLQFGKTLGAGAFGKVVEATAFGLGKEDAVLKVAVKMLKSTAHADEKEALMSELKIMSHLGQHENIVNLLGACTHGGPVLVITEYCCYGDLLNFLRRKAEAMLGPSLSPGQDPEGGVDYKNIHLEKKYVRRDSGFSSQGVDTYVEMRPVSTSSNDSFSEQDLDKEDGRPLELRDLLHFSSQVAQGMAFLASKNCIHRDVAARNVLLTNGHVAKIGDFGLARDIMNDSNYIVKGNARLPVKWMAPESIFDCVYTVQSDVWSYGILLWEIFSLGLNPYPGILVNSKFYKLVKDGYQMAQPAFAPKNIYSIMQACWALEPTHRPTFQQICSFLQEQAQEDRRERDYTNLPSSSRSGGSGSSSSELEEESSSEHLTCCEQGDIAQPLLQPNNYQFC
Sequence of Serine/threonine-protein kinase PLK1 (Homo sapiens) (P53350 whole entry): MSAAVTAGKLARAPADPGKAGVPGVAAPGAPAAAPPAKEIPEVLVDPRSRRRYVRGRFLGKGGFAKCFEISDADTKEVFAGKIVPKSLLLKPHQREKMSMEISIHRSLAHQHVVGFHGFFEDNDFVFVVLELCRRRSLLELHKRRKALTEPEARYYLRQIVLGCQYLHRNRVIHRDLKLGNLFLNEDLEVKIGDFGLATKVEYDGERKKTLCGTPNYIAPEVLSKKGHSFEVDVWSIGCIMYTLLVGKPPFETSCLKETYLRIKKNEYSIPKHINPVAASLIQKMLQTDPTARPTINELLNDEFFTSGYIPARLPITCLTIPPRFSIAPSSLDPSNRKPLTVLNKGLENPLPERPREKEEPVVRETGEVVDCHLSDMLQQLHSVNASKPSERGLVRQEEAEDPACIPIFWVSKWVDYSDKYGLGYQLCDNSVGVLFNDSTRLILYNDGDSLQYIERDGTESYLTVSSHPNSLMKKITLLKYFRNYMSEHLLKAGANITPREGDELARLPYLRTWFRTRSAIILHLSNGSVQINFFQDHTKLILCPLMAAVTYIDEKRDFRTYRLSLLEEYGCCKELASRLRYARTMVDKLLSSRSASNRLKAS

A word on the inhibition: it is how much of the control response was suppressed. For `COc1c(C(N)=O)cc(-c2ccc(Cl)cc2)cc1-c1ccc(S(N)(=O)=O)cc1`, the inhibition in assay [1] is 5.47%; in [2], 2.17%; in assay [3], 4.16%; in [4], 6.76%; in [5], 5.43%; in [6] it was 0.6%. For the same molecule, the inhibition in [7] was determined as 1.71%; in assay [8] it was 4.31%; in [9], 10.4%; in [10], 4.85%; in [11] it was 5.67%; in [12], 4.84%. For the same molecule, the inhibition came out at 8.71% in [13]; 11.8% in assay [14]; 0.7% in assay [15]; 2.5% in assay [16]; 0.39% in [17]; 5.24% in assay [18]. The inhibition is 4.74% in assay [19] and 1.12% in assay [20].
